The record followed here is PubChem BioAssay (NCI).

Each structure is given as a SMILES string. Compounds without any hit were thinned out: in the full panel of roughly 83,000, 20% have a hit.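 Single-dose data. Exposure time 48 hours. Values below 10 considered active.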 Values without a mark were called inactive. Calls of active or inactive are those of the source.

What all share (test): NCI-60 one-dose screen, 48 h (100 = growth as untreated, 0 = no growth, -100 = all killed)
Holding throughout (settings): 10 µM unless noted

For test [1], the system named is NCI-H23 lung.
The test system of test [2] is NCI-H226 lung.
Test [3] deals with NCI-H322M lung.
The test system of test [4] is HOP-62 NSCLC.
The subject of test [5] is NCI-H460 lung.
The subject of test [6] is HOP-92 NSCLC.
Test [7] relates to NCI-H522 lung.
The test system of test [8] is A549/ATCC NSCLC.
The test system of test [9] is 786-0 renal.
Test [10] deals with COLO 205 colon.

As for `CCNC(=O)N1CCc2c(Cl)c3c(c(OC)c2[C@@H]1[C@H]1OCc2c1ccc(OC)c2OC)OCCO3`, the growth in [1] is 32.6%; in [2] it was 60.1%; in test [3], 30.1%; in [4] it was 35.3%; in test [5] it was 9.88% (active); in test [6] it was 44.5%. The growth in test [7] is 11.6%; in test [8] it was 35.2%; in test [9] it was 26.9%; in [10] it was -11% (active).

`c1ccc2c(c1)CN(CCCN1CCOCC1)C2`: the growth was 99.6% in test [1]; 96.2% in test [2]; 99.7% in [3]; 103% in test [4]; 103% in test [5]; 126% in test [6]. For the same compound, the growth in [7] is 98.3%; in [8], 96.8%; in test [9] it was 102%; in test [10], 108%.

As for `COc1ccc(/C=C/C=C\C(=O)c2ccc(-n3ccnc3)cc2)cc1`, the growth in test [1] was 94.1%; in test [2], 84.3%; in [3], 101%; in test [4], 101%; in test [5], 92.7%; in [6] it was 96.5%. The growth in [7] was 85.3%; in test [8] it was 81.9%; in [9], -0.616% (active); in [10] it was 101%.

With `CC(C)=CC/C=C(/C)[C@H]1CC[C@]2(C)[C@@H]1CC[C@@H]1[C@@]3(C)CCC(=O)NC(C)(C)[C@@H]3CC[C@]12C`, the growth in test [1] was 13.6% [100 µM]; in test [2] it was -1.12% [100 µM] (active); in test [3], 36.1% [100 µM]; in test [4] it was 14.3% [100 µM]; in test [5], -16.7% [100 µM] (active); in test [6], -6.9% [100 µM] (active). Moreover, the growth in test [7] is -58% [100 µM] (active); in test [8], 15.3% [100 µM]; in test [9] it was -33% [100 µM] (active); in test [10], -0.368% [100 µM] (active).

In the case of `C=C(C)[C@@H]1CC[C@]2(C(=O)O)CC[C@]3(C)[C@H](CC[C@@H]4[C@@]5(C)C/C(=C/c6ccco6)C(=O)C(C)(C)[C@@H]5CC[C@]43C)[C@@H]12`, the growth is -58.6% [100 µM] (active) in test [1]; -37.5% [100 µM] (active) in [2]; -87.9% [100 µM] (active) in test [3]; -85.2% [100 µM] (active) in [4]; -55.6% [100 µM] (active) in [5]; -86.4% [100 µM] (active) in [6]. Also, the growth in [7] is -72.7% [100 µM] (active); in test [8], -73.7% [100 µM] (active); in test [9] it was -60.4% [100 µM] (active); in [10], -73.1% [100 µM] (active).

On to `C[C@@H](NC(=O)[C@@H](CC(=O)N1CCC(N2CCCCC2)CC1)N1C(=O)[C@@H](N2C(=O)OC[C@@H]2c2ccccc2)[C@H]1/C=C/c1cccc(Cl)c1)c1ccccc1`, for which the growth in test [1] is 87.8%; in test [2], 89.8%; in test [3], 82.1%; in test [4] it was 87.6%; in [5], 13.3%; in test [6], 58.3%. In addition, the growth in test [7] is 64.2%; in test [8] it was 63.9%; in test [9], 65%; in [10], -54.6% (active).

For `O=C(N[C@@H]1CCCc2ccccc21)[C@H](CCC(=O)N1CCN(C2CCCCC2)CC1)N1C(=O)[C@@H](N2C(=O)OC[C@@H]2c2ccccc2)[C@H]1/C=C/c1ccccc1`, the growth was 57.7% in test [1]; 64.4% in [2]; 34.6% in [3]; 61.3% in [4]; 29.4% in [5]; 2.75% (active) in [6]. In addition, the growth in [7] was 52.3%; in [8] it was 28%; in [9] it was 42.1%; in test [10], 34.4%.

With `Cc1ccc(-c2cn(C/C=C3\C=CN(S(=O)(=O)c4ccccc4)CC3)nn2)cc1`, the growth was 96.1% in test [1]; 99.5% in test [2]; 95.8% in test [3]; 97.6% in [4]; 99.1% in test [5]; 92.7% in test [6]. The growth in [7] was 93.3%; in [8] it was 104%; in [9], 101%; in test [10] it was 129%.

For `O=C(O)c1cc([N+](=O)[O-])ccc1Br`, the growth in test [1] was 105%; in test [2], 97.8%; in test [3] it was 94.1%; in [4], 109%; in test [5], 105%; in test [6] it was 91.4%. The growth in test [7] was 97.3%; in test [8], 101%; in [9], 102%; in test [10], 115%.

As for `C=CCCCCOc1ccccc1-c1cnc(OCCCCC=C)n1C`, the growth in test [1] is 76%; in test [2], 92.2%; in test [3], 72%; in [4] it was 77.2%; in test [5], 55.6%; in [6], 75.2%. Further, the growth in test [7] is 12.6%; in test [8], 50.3%; in test [9] it was 107%; in test [10], 46%.

Regarding `Cc1nc(Cl)c2c(n1)N(C)c1ccc(Cl)cc1C(C)C2` (stereo not given), the growth in test [1] is 92.5%; in test [2], 87.7%; in [3], 97.1%; in test [4], 90.4%; in test [5] it was 92.3%; in [6], 66%. Also, the growth in [7] is 77.8%; in test [8], 84.6%; in [9], 90%; in [10] it was 97.3%.

Take `CCCCCCNC(=O)Nc1ncnc2c1ncn2-c1ccccc1`: the growth is 98% in test [1]; 93.8% in [2]; 94.9% in test [3]; 77.6% in test [4]; 102% in [5]; 89.3% in test [6]. In addition, the growth in test [7] was 82.5%; in test [8], 88%; in [9] it was 85.5%; in test [10], 88.8%.

For `Cc1cccc(C[C@H](NC(=O)Nc2ccc(Cl)cc2F)C(=O)N[C@@H]2C(=O)N3C[C@H](OC(=O)CCN(C)C)C[C@H]3C(=O)N3CCCC[C@H]3C(=O)N[C@@H](C)C(=O)N3C[C@H](C)C[C@H]3C(=O)O[C@H]2C)c1`, the growth in [1] was 34.4%; in test [2], 28%; in test [3], 59.2%; in test [4] it was 35%; in [5] it was 13.6%; in test [6] it was 19.1%. Further, the growth in test [7] is 24.6%; in test [8] it was 25.4%; in test [9], 22.5%; in test [10], 9.51% (active).

For `O=[N+]([O-])c1cc(CCl)ccc1OCCBr`, the growth in test [1] is 102%; in test [2], 94.8%; in [3], 104%; in test [4], 105%; in [5] it was 101%; in test [6] it was 98.6%. Besides, the growth was 96.1% in [7], 104% in [8], 103% in test [9] and 107% in [10].

For `CCc1ccc(NC(=O)N[C@@H](Cc2cc(F)cc(F)c2)C(=O)N[C@@H]2C(=O)N3C[C@H](O)C[C@H]3C(=O)N3CCOC[C@H]3C(=O)N[C@@H](C)C(=O)N3C[C@H](C)C[C@H]3C(=O)O[C@H]2C)cc1`, the growth in test [1] was 34.5%; in [2] it was 63.2%; in [3], 84.3%; in test [4], 72.9%; in test [5] it was 46.5%; in test [6], 10.3%. The growth in test [7] was 27%; in test [8], 79.3%; in [9], 89.1%; in test [10], 11.1%.

On to `O=C1Nc2ccccc2/C1=C/C(=O)c1ccc(N2CCCC2)cc1`, for which the growth was 31.8% in test [1]; 73.4% in [2]; 81.8% in test [3]; 33.4% in test [4]; 9.75% (active) in test [5]; 40.4% in test [6]. Moreover, the growth in [7] is -2.44% (active); in test [8], 54.4%; in [9] it was 100%; in test [10], 8.29% (active).

In the case of `COc1cc2c(c(OC)c1OC)-c1cc(I)c(O)cc1[C@@H](NC(C)=O)CC2`, the growth is 48.8% in test [1]; 5.87% (active) in test [2]; 70.3% in test [3]; 42% in test [4]; 3.02% (active) in [5]; 62.1% in [6]. Moreover, the growth in test [7] was -12.2% (active); in test [8], 14.9%; in [9], 29.7%; in [10], -64% (active).

`Cn1cc(-c2noc(-c3cn(C)c4ncc(F)cc34)n2)c2ccccc21`: the growth in test [1] is 75.1%; in test [2], 76.7%; in test [3], 41.3%; in test [4], 36.3%; in [5], 22.9%; in test [6] it was 62%. For the same compound, the growth is 66.2% in test [7], 37.9% in test [8], 33.6% in test [9] and 66.7% in test [10].

For `C=C(C)[C@@H]1CC[C@]2(C(=O)NCCCN)CC[C@]3(C)[C@H](CC[C@@H]4[C@@]5(C)CC[C@H](O)C(C)(C)[C@@H]5CC[C@]43C)[C@@H]12`, the growth in test [1] was -8.47% [100 µM] (active); in test [2], 36.6% [100 µM]; in test [3] it was -68.8% [100 µM] (active); in [4], -26.8% [100 µM] (active); in test [5], -43.2% [100 µM] (active); in test [6], -55.5% [100 µM] (active). Further, the growth in test [7] is -17% [100 µM] (active); in [8] it was -4.7% [100 µM] (active); in [9], -22.6% [100 µM] (active); in test [10], 7.82% [100 µM] (active).

In the case of `NS(=O)(=O)c1ccc(CCN2C(=O)/C(=C\c3ccccc3)C=C2c2ccc(Cl)cc2)cc1`, the growth was 104% in [1]; 102% in test [2]; 89.8% in test [3]; 95.5% in test [4]; 99.3% in [5]; 76.3% in test [6]. The growth in test [7] was 91.8%; in test [8], 99.1%; in test [9], 96.4%; in test [10] it was 115%.

In the case of `Cn1cc(-c2noc(-c3cn(C)c4ncc(Br)cc34)n2)c2cc(Cl)ccc21`, the growth in test [1] is 75.1%; in test [2], 88%; in [3], 47.4%; in [4], 50.5%; in test [5], 25.8%; in [6], 76.7%. Further, the growth in [7] was 63.1%; in [8], 96.6%; in [9], 53.7%; in [10], 66.4%.

With `O=C(CCCCCCSc1nc(-c2ccc(Cl)cc2)cc(-c2ccc(Cl)cc2)n1)NO`, the growth in test [1] was 24.2%; in test [2] it was 26.7%; in test [3], 38.4%; in test [4] it was 15.9%; in test [5], 14.9%; in test [6], 44.8%. The growth was 17.1% in [7], 7.16% (active) in test [8], 30.8% in [9] and 48.4% in test [10].

With `Cc1cnc(N)nc1OCCNC(=O)c1cccc(-c2ccc(S(=O)(=O)Nc3ccc4c(c3)N(C(=O)C3CC3)CCC4)cc2)c1`, the growth in test [1] is 72.4%; in test [2], 72%; in [3], 87.5%; in [4], 79.8%; in test [5], 75.4%; in test [6], 41%. The growth in [7] is 70.1%; in test [8], 79.7%; in [9] it was 82.3%; in test [10], 99.1%.

For the compound `CC[C@@H]1NC(=O)[C@@H]2CCCCN2C(=O)[C@@H]2CCCN2C(=O)[C@@H](NC(=O)[C@H](Cc2cc(F)cc(F)c2)NC(=O)Nc2ccc(C3CC3)cc2F)[C@H](C)OC(=O)[C@@H]2C[C@@H](C)CN2C1=O`, the growth is 25.7% in test [1]; 15.5% in [2]; 41.1% in test [3]; 26.7% in [4]; 13.5% in test [5]; -3.81% (active) in test [6]. Further, the growth in test [7] was 19.9%; in [8] it was 19.9%; in [9], 16.4%; in [10] it was -40.4% (active).
